# PP5 inh: inhibitors of human protein phosphatase 5 (PP5) | purified PP5c, OMFP substrate fluorescence | inhibition, % at 6.7 µM | 0.18% of 320,000 active | AID 1987;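 active = inhibition above the campaign's mean inhibition across all tested compounds plus 3 SD, cut at about 9.5% in these data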;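 note: 0% = DMSO only and 100% = 100 µM cantharidin control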
# Target sequence (P53041 whole entry, looked up): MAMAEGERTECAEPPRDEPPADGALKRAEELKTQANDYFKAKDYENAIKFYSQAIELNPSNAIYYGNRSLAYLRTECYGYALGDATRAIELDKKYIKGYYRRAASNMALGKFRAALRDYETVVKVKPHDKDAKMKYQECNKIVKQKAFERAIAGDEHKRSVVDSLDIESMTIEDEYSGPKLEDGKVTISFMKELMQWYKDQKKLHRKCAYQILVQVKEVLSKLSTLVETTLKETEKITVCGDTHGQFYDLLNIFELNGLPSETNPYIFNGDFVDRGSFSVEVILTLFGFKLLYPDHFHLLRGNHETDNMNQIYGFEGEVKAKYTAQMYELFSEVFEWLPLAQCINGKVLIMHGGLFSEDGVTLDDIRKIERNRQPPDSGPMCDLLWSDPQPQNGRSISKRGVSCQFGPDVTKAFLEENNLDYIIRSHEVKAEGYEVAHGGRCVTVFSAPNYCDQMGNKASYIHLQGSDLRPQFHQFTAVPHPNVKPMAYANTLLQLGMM
# PREPL inhibitor: inhibitors of human prolyl oligopeptidase-like enzyme PREPL | 0.68% of 320,000 active | inhibition, % at 5.96 µM | Q4J6C6 | AID 2751 | recombinant PREPL, fluorescence polarization activity-based probe; in the data active = inhibition above about 43%;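 note: 0% = enzyme with DMSO and 100% = wells lacking enzyme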
# DNA FID counter: fluorescent intercalator displacement, NS3 helicase counter-screen. DNA fluorescent intercalator displacement, fluorescence. inhibition, % at 7.9 µM. 0.17% of 290,000 active. AID 1845; in the data active = inhibition above about 37%;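 note: 0% = vehicle and 100% = reference compound; higher means more ethidium bromide displaced from hairpin DNA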
# TMEM16A act: mouse TMEM16A channel activation, primary screen | Q8BHY3 | HEK293 TMEM16A/YFP-H148Q/I152L, iodide quench fluorescence; stronger effect = lower value | B-score at 10 µM | 0.3% of 340,000 active | AID 623877;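 active = fluorescence-ratio B-score plate-corrected deviation score at least 3 library SD below zero, with starting fluorescence score within 5 deviations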;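 note: channel opened by trigger with iodide after compound preincubation; score built on the fluorescence ratio of max minus min over baseline; more negative score means more quench and so TMEM16A activation or potentiation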
# ANO1 block: blocks the mouse calcium-activated chloride channel TMEM16A. AID 588511. 1.2% of 310,000 active. HEK293 TMEM16A/YFP iodide influx fluorescence, ionomycin. Q8BHY3. normalized B-score (activity score, 25-100; higher = stronger inhibition) at 10 µM;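 active = ratio plate-corrected score three or more library SD toward inhibition, starting fluorescence score within five deviations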;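 note: score derived from kinetic fluorescence span divided by baseline fluorescence per well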
# PP1 inh: PP1-alpha (human) inhibition in PP5 counter-screen. inhibition, % at 6.7 µM. 0.9% of 320,000 active. purified PP1alpha, OMFP fluorescence. P62136. AID 2235;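 active = inhibition above the mean inhibition of all tested compounds plus 3 SD, computed separately for each screening campaign, cut at about 15% in these data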
# TMEM16A reconf: reconfirmed blocker of mouse TMEM16A calcium-activated chloride channel. shares compounds with ANO1 block. HEK293 TMEM16A/YFP-H148Q, iodide quench fluorescence; ionomycin added to raise cell calcium. inhibition, % at 10 µM. 39% of 2,300 active. AID 652189;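 active = mean duplicate percent inhibition, scaled so buffer wells are 0 and the reference blocker 100, over three buffer SD above buffer mean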
# HEK293 Ca mobil: calcium mobilization counter-screen hit for TMEM16A inhibitor series | AID 652231 | 2% of 2,300 active | TMEM16A/YFP HEK293, Fluo4 calcium mobilization | calcium response (% of ionomycin), % at 10 µM | shares compounds with ANO1 block;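 active = duplicate-averaged calcium signal over 20% of the ionomycin maximum, relative to buffer baseline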;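 note: each well's signal is peak minus trough fluorescence divided by its pre-addition baseline; 0% = buffer wells and 100% = ionomycin wells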
# Parental YFP cnt: parental YFP-HEK293 iodide quench counter-screen activity. shares compounds with ANO1 block. ionomycin. YFP ratio F(max-min)/F0 at 10 µM. 2,300 tested, under 10 active. AID 652233;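 active = yellow fluorescent protein signal ratio exceeding the buffer control mean by over 5 SD of those controls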;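 note: ratio is mean of duplicate wells from kinetic YFP trace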
# ClC-1 rat inh: blocks the rat ClC-1 voltage-dependent chloride channel. shares compounds with ANO1 block. 2,300 tested, under 10 active. CHO ClC-1-YFP, iodide influx fluorescence quench; iodide control reads 0, buffer control 100. ratio percent, % at 10 µM. AID 652236;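 active = duplicate-mean ratio percent above the mean of iodide-only control wells, which defines zero, plus 5 of their SD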;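 note: higher percent means stronger block of ClC-1 iodide influx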
# Numbers without * were called inactive; i = inactive; x = no result shown. In the library only some 2.7% were active in any assay of this set; here they are far more common.
SMILES,PP5 inh,PREPL inhibitor,DNA FID counter,TMEM16A act,ANO1 block,PP1 inh,TMEM16A reconf,HEK293 Ca mobil,Parental YFP cnt,ClC-1 rat inh
CSc1ccccc1OCc1cc(C(=O)N2CCC(c3ccncc3)CC2)no1,4,-7,-26,i,100*,5,i,i,-1.2,-20
O=C(O)c1cc([N+](=O)[O-])ccc1Oc1ccccc1,x,x,x,i,x,x,x,x,x,x
Cc1cc(O)ccc1C1(c2ccc(O)cc2C)OC(=O)c2ccccc21,5,-11,-2,i,25*,3,43%*,i,-0.94,-4
N#Cc1c(-c2ccc(Br)cc2)cc(-c2cccnc2)nc1N,2,6,-7,i,i,-2,x,x,x,x
Cc1cc(OCC(=O)NCC(c2ccc(F)cc2)N2CCOCC2)ccc1Cl (stereo not drawn),-2,18,x,i,x,0,x,x,x,x
Cc1nn(-c2ccccc2)c2nc(C(F)F)cc(C(F)F)c12,-1,-4,x,i,x,0,x,x,x,x
Cc1cc(C(=O)CSc2ccc(F)cc2)cc(C)c1OC(=S)N(C)C,4,5,-9,i,100*,1,i,i,-1.4,-8
C[C@@H](C(=O)NCCc1ccccc1)N1C(=O)N2CCc3c([nH]c4ccccc34)[C@@]2(C)C1=O,2,-5,-36,i,i,-5,x,x,x,x
N#Cc1ccc(NC(=O)Nc2cccc(C#N)c2)cc1,x,x,0,i,i,x,x,x,x,x
CCCSc1oc(-c2ccco2)nc1S(=O)(=O)c1ccc(C)cc1,6,-12,-34,i,25*,4,i,i,-1,-10
CC(C)(C)c1ccc(Oc2ccc(NC(=O)c3ccco3)cn2)cc1,0,3,-10,i,100*,0,20%*,i,-1.1,-12
COCCN(CC(=O)Nc1ccccc1C(F)(F)F)C(=O)/C=C/c1cc(Cl)c2c(c1)OCCO2,x,x,x,i,x,x,x,x,x,x
CC(Nc1cccc([N+](=O)[O-])c1)C(=O)Nc1ccc(S(=O)(=O)N2CCCC2)cc1 (stereo not drawn),x,x,x,i,x,x,x,x,x,x
COc1cc(OC)c(OC)cc1/C=C1/Cc2ccccc2C1=O,-1,10,-15,i,i,3,i,28%*,-0.98,-2
COc1ccc(NC(=O)c2cc(-c3cc(C)cc(C)c3O)n[nH]2)cc1Cl,5,12,-4,i,100*,6,i,i,-1.1,1
NC(=O)Nc1ccc(C(=O)OCC(=O)Nc2cccc(S(=O)(=O)NC3=NCCCCC3)c2)cc1,-1,-15,-14,i,i,-1,x,x,x,x
CCCCOC(=O)c1ccc(NC(=O)COC(=O)C2CSC3(C)CCC(=O)N23)cc1 (stereo not drawn),0,5,x,i,25*,5,30%*,i,-0.95,-4
COc1ccccc1OCC(=O)c1[nH]c(C)c(C(C)=O)c1C,1,0,-12,i,25*,-4,i,i,-1.1,-22
CCN(CC)Cc1nc2c(c(=O)[nH]1)C(CC)(CC)Cc1ccccc1-2,1,2,4,i,i,2,x,x,x,x
COc1ccc(NC(=O)C2CCN(S(=O)(=O)c3cccs3)CC2)cc1OC,0,6,x,i,x,-2,x,x,x,x
CC(C)(C)c1ccc(OCCOCCn2cnc3ccccc3c2=O)cc1,0,-2,-30,i,25*,-8,20%*,i,-1.2,-10
O=[N+]([O-])c1cc(CN2CCOCC2)c2cccnc2c1O,x,x,-10,x,x,x,x,x,x,x
Cc1cc(C(=O)OCc2nnc(-c3ccccc3)o2)c(C)n1-c1ccccc1,1,9,-17,i,i,3,x,x,x,x
COc1ccc(OC)c(CNC(=O)C2CCC(=O)N(CCCN3CCCC3=O)C2)c1 (stereo not drawn),x,x,-12,i,i,x,x,x,x,x
Cc1nc2ccc(N=NC3=C(O)CCCC3=O)cc2s1,1,6,-6,i,i,-8,i,i,-1.1,-8
SMILES,PP5 inh,PREPL inhibitor,DNA FID counter,TMEM16A act,ANO1 block,PP1 inh,TMEM16A reconf,HEK293 Ca mobil,Parental YFP cnt,ClC-1 rat inh
CC1CC(C)CN(Cc2nc3c(c(=O)n(C)c(=O)n3C)n2CCN2CCOCC2)C1 (stereo not drawn),-3,3,-27,i,100*,0,i,i,-1.2,-4
O=C(C1COc2ccccc2O1)N1CCN(Cc2ccc3c(c2)OCO3)CC1 (stereo not drawn),2,6,-20,i,25*,0,i,i,-0.95,-6
Cc1ccc([C@H]2C(C(=O)O)=CC[C@@H](c3ccc(Cl)c(Cl)c3)N2S(=O)(=O)c2ccc(C)cc2)cc1,x,2,x,x,x,x,x,x,x,x
COc1ccc(S(=O)(=O)N2CCN(c3c(C)cccc3C)CC2)cc1OC,2,-12,-6,i,i,-2,x,x,x,x
O=C1C(=O)c2ccccc2C(O)=C1c1ccccc1F,0,10,0,i,i,-4,x,x,x,x
CCOc1ccc(C(O)(c2ccccc2)C(CN2CCCC2)c2ccccc2)cc1 (stereo not drawn),-1,16,7,i,i,-7,x,x,x,x
COC(=O)Cn1ncn2cccc2c1=O,0,-6,0,i,i,0,x,x,x,x
CN(C)/C=N/NC(=O)C1Cc2c(ccc3ccccc23)O1 (stereo not drawn),0,4,-8,i,i,-5,x,x,x,x
CC(C)c1ccc(C(=O)Nc2ccc(CN3CCOCC3)cc2)cc1,0,26,6,i,100*,2,i,i,-1.1,-14
O=C(Nc1cccc(C(F)(F)F)c1)c1cccnc1NCCc1ccccc1,6,-9,8,i,25*,0,i,i,-1.1,-5

# Screening data deposited in PubChem BioAssay by several laboratories.
